{"source": "PubChem BioAssay (EPA / NIEHS)", "note": "Activity calls are given as the source filed them. How the source made its calls: active means hit-call score of the fitted dose curve at least 0.9, where 1 is the maximum; inactive means score below 0.9.", "data": [{"assay": "APR_HepG2_MitoMembPot_72hr: Apredica 72-hour HepG2 Assay for Mitochondrial Membrane Potential (AID 2282917)", "settings": "imaging, actives raise or lower the signal", "procedure": "APR_HepG2_72hr is a cell-based, multiplexed-readout assay that uses HepG2, a human liver cell line, with measurements taken at 72 hours after chemical dosing in a 384-well plate.APR_HepG2_MitoMembPot_72hr is one of 10 assay component(s) measured or calculated from the APR_HepG2_72hr assay. It is designed to make measurements of dye binding, a form of membrane potential reporter, as detected with fluorescence intensity signals by HCS Fluorescent Imaging technology.Data from the assay component APR_HepG2_MitoMembPot_72hr was analyzed into 1 assay endpoint. This assay endpoint, APR_HepG2_MitoMembPot_72hr, was analyzed with bidirectional fitting relative to DMSO as the negative control and baseline of activity. Using a type of membrane potential reporter, gain or loss-of-signal activity can be used to understand changes in the signaling. Furthermore, this assay endpoint can be referred to as a primary readout, because this assay has produced multiple assay endpoints where this one serves a signaling function. To generalize the intended target to other relatable targets, this assay endpoint is annotated to the cell morphology intended target family, where the subfamily is organelle conformation.\nCells were treated with dimethyl sulfoxide (DMSO) as a solvent control at a final concentration of 0.5% v/v or with compounds in DMSO with a resulting final DMSO concentration of 0.5% v/v. Compound treatment was done at concentrations of 0.39, 0.78, 1.56, 3.12, 6.24, 12.5, 25, 50, 100, and 200 uM in duplicate on each plate. Cells were treated with compounds for 1, 24, or 72 hr. Carbonyl […] m-chloro-phenylhydrazone (CCCP) and taxol were used as positive controls for mitochondrial function and cytoskeletal stability, respectively; DMSO served as the negative control for this experiment. Cells were fixed by the direct addition of 50 uL formaldehyde in Hank's Balanced Salt Solution (HBSS) to a final concentration of 3.7%. After incubation in the fixation medium for 30 min at room temperature (293-298 K), cells were rinsed twice with HBSS and treated with cell permeabilization buffer (16 uL of 0.5% Triton X-100) for 10 min at room temperature (293-298 K) before labeling. For mitochondrial membrane potential and mitochondrial measurements, pre-fixed cells were incubated with 50 uL of MitoTracker Red CMXRos (Invitrogen) at a concentration of 250 nM for 30 min before fixation. In the remaining cases, post-fixed cells were labeled by incubation with a multiplexed mixture of primary antibodies in HBSS for 60 min at room temperature (293-298 K) to detect immunoreactivity of c-Jun (1:500), phospho-histone H3 (1:100), phospho-histone H2A.x (1:200), p53 (1:400), alpha-tubulin (1:200) and Hoechst 33342 (2 ug/mL). Cells were labeled for multiplexed imaging on two separate plates: a) Hoechst 33342, MitoTracker Red, phospho-histone H3, and alpha-tubulin, and b) Hoechst 33342, phospho-histone H2A.x, and c-Jun. A final rinse with HBSS (50 uL) was performed before analysis. The primary and secondary antibodies for the proteins were phospho-histone H3 (rabbit anti-phospho-histone H3 and FITC-donkey anti-rabbit IgG), phospho-histone H2A.x (mouse anti-phospho-histone H2A.x and FITC-donkey anti-mouse IgG), c-Jun (rabbit anti-phospho-c-Jun and Cy3-donkey anti-rabbit IgG), p53 (sheep anti-p53 and Cy5-donkey anti-sheep IgG), alpha-tubulin (mouse anti-alpha-tubulin and Cy5-donkey anti-mouse IgG). These antibodies are available as the CellCiphr HepG2 assay kit (Millipore).Digital images of each well were captured using a Cellomics ArrayScan VTI (Thermo Scientific Cellomics) (0.8 NA objective, 0.63x optical coupler, and XF-93 filter set) at 20x magnification. The images were acquired using the autofocus feature of the ArrayScan instrument, which entails the following steps. First, the camera focuses on channel 1 (Hoechst 33342), where nuclei are identified. Second, a Z offset of 1 um is used for capturing mitochondria (MitoTracker Red). […]", "values": [{"compound": "CCC12COCN1COC2", "outcome": "inactive"}, {"compound": "[As]#[In]", "outcome": "inactive"}, {"compound": "c1ccc(C2CO2)cc1", "note": "(stereo not given)", "outcome": "inactive"}, {"compound": "CC(C)(C)OOC(=O)c1ccccc1", "AC50": "20.1 µM (active)"}, {"compound": "CC(C)(O)c1cnn2c(-c3ccc(F)c(-c4c(F)cccc4C#N)c3)cnc2n1", "AC50": "83.9 µM (active)"}, {"compound": "Cc1ccc(N)cc1", "outcome": "inactive"}, {"compound": "CCOc1cccc(C2(N3CCN(c4ccccc4)CC3)CCC(C)CC2)c1", "note": "(stereo not given)", "outcome": "inactive"}, {"compound": "ClC1=C(Cl)[C@]2(Cl)[C@H]3[C@H]([C@@H]4C=C[C@H]3C4)[C@@]1(Cl)C2(Cl)Cl", "outcome": "inactive"}, {"compound": "Nc1cc(Cl)cc(C(=O)O)c1Cl", "outcome": "inactive"}, {"compound": "O=Cc1ccco1", "outcome": "inactive"}, {"compound": "c1ccc(N=Nc2ccccc2)cc1", "outcome": "inactive"}, {"compound": "Brc1ccc(Oc2ccccc2)cc1", "outcome": "inactive"}, {"compound": "Oc1ccccc1Cl", "outcome": "inactive"}, {"compound": "Nc1ccc([N+](=O)[O-])cc1", "outcome": "inactive"}, {"compound": "CCC(C)c1ccc(O)cc1", "note": "(stereo not given)", "outcome": "inactive"}, {"compound": "Nc1ccc(Cl)cc1N", "outcome": "inactive"}, {"compound": "CCCCCCCCCCCCCN1CC(C)OC(C)C1", "note": "(stereo not given)", "outcome": "inactive"}, {"compound": "c1ccc2c(c1)-c1cccc3cccc-2c13", "outcome": "inactive"}, {"compound": "CCOC(=O)[C@]1(c2ccccc2)Oc2ccccc2[C@@H]1N", "outcome": "inactive"}, {"compound": "OCCOCCO", "outcome": "inactive"}, {"compound": "c1ccc2c(c1)oc1ccccc12", "outcome": "inactive"}, {"compound": "CCN(CC)N=O", "outcome": "inactive"}, {"compound": "COc1cc(C=O)cc2c1[C@H](COC(N)=O)[C@]1(OC(C)=O)ON2C[C@H]2[C@@H]1N2C(C)=O", "outcome": "inactive"}, {"compound": "ClCCOCCCl", "outcome": "inactive"}, {"compound": "CC(C)COC(=O)c1ccccc1C(=O)OCC(C)C", "AC50": "80 µM (active)"}, {"compound": "c1ccc(NNc2ccccc2)cc1", "outcome": "inactive"}, {"compound": "CCCSC(=O)N(CCC)CCC", "outcome": "inactive"}, {"compound": "N#CC(Br)(Br)C(N)=O", "outcome": "inactive"}, {"compound": "Clc1ccc(C(c2ccc(Cl)cc2)C(Cl)(Cl)Cl)cc1", "AC50": "30.4 µM (active)"}, {"compound": "CCCCC(CC)COC(=O)c1ccc(C(=O)OCC(CC)CCCC)c(C(=O)OCC(CC)CCCC)c1", "note": "(stereo not given)", "outcome": "inactive"}, {"compound": "C[C@]12C=CC3=C4CCC(=O)C=C4CC[C@H]3[C@@H]1CC[C@@H]2O", "outcome": "inactive"}, {"compound": "[O-][Cl+]O", "outcome": "inactive"}, {"compound": "CCC[CH2][Sn]([Cl])([CH2]CCC)[CH2]CCC", "outcome": "inactive"}, {"compound": "Oc1ccc2ccc3cccc4ccc1c2c34", "AC50": "75.4 µM (active)"}, {"compound": "N#CC(Br)Br", "outcome": "inactive"}, {"compound": "CC(C)N(Cc1ccccc1)C(=O)C(C)(C)C", "outcome": "inactive"}, {"compound": "CCNS(=O)(=O)C(F)(F)C(F)(F)C(F)(F)C(F)(F)C(F)(F)C(F)(F)C(F)(F)C(F)(F)F", "AC50": "91.2 µM (active)"}, {"compound": "CCCCCOC(=O)c1ccccc1C(=O)OCCCCC", "outcome": "inactive"}, {"compound": "CCCCOC(=O)c1ccccc1C(=O)OCc1ccccc1", "outcome": "inactive"}, {"compound": "CC(O)CCO", "note": "(stereo not given)", "outcome": "inactive"}]}]}
